Results reported in the supplement of paper PMC10849652.
Targets with a hit are over-represented here; the source holds about 7,900 in all. About 0.6% of all pairs of compound and target were hits. Values without a mark were called inactive.

Assays:
Test in all cases: log2 fold change, soluble protein after heating vs DMSO (PISA); higher = thermal stabilisation; K562 cells, 10 uM, 30 min; active = over 0.2 and 3.5 SD of the protein, either way, in both replicates (recomputed)
[1] = compound: CN1CCN(CCOc2cc(OC3CCOCC3)c3c(Nc4c(Cl)ccc5c4OCO5)ncnc3c2)CC1 [saracatinib]
In short: (§1)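 Soluble protein was defined as the supernatant after 21,000xg for 90 min. It came from K562 cells at 2×10^6 cells/mL given 10 μM compound for 30 min, heated in aliquots for 3 min across 48°C-58°C, pooled, and extracted in PBS with 0.5% NP-40 at 4°C, and was quantified by TMTpro 16plex LC-MS/MS with equalised channel sums. Thermal stability against control samples, from duplicates, is reported as log2 fold change.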

[2] = compound: CN1CCN(c2nc(C3=C(c4c[nH]c5ccccc45)C(=O)NC3=O)c3ccccc3n2)CC1 [sotrastaurin]
In short: as §1

[3] = compound: CN1CC[C@H](c2c(O)cc(O)c3c(=O)cc(-c4ccccc4Cl)oc23)[C@H](O)C1 [alvocidib]
In short: as §1

[4] = compound: CN1CCc2c(c3ccccc3n2Cc2ccc(C(=O)NO)cc2)C1 [Tubastatin A]
In short: as §1

[5] = compound: CNC(=O)C1=CC=CC=C1NC2=NC(=NC=C2Cl)NC3=C(C=C(C=C3)N4CCOCC4)OC
In short: as §1

[6] = compound: CNC(=O)c1ccc(Nc2ncc(C(F)(F)F)c(NCc3nccnc3N(C)S(C)(=O)=O)n2)cc1 [defactinib]
In short: as §1

[7] = compound: CNCc1ccc(-c2[nH]c3cc(F)cc4c3c2CCNC4=O)cc1 [rucaparib]
In short: as §1

[8] = compound: CNc1nc(-c2ccc3c(N)n[nH]c3c2)cc(N2C[C@@H](C(=O)NC3CCCCC3)CC[C@H]2C)n1
In short: as §1

[9] = compound: COC(=O)N[C@@H](C)CNc1nccc(-c2cn(C(C)C)nc2-c2cc(Cl)cc(NS(C)(=O)=O)c2F)n1 [encorafenib]
In short: as §1

[10] = compound: COC(=O)[C@H](CCSC)NC(=O)C1=C(C=C(C=C1)NC[C@H](CS)N)C2=CC=CC=C2
In short: as §1

Chain of UniProt Q9Y4E8 (Q9Y4E8 whole entry, looked up): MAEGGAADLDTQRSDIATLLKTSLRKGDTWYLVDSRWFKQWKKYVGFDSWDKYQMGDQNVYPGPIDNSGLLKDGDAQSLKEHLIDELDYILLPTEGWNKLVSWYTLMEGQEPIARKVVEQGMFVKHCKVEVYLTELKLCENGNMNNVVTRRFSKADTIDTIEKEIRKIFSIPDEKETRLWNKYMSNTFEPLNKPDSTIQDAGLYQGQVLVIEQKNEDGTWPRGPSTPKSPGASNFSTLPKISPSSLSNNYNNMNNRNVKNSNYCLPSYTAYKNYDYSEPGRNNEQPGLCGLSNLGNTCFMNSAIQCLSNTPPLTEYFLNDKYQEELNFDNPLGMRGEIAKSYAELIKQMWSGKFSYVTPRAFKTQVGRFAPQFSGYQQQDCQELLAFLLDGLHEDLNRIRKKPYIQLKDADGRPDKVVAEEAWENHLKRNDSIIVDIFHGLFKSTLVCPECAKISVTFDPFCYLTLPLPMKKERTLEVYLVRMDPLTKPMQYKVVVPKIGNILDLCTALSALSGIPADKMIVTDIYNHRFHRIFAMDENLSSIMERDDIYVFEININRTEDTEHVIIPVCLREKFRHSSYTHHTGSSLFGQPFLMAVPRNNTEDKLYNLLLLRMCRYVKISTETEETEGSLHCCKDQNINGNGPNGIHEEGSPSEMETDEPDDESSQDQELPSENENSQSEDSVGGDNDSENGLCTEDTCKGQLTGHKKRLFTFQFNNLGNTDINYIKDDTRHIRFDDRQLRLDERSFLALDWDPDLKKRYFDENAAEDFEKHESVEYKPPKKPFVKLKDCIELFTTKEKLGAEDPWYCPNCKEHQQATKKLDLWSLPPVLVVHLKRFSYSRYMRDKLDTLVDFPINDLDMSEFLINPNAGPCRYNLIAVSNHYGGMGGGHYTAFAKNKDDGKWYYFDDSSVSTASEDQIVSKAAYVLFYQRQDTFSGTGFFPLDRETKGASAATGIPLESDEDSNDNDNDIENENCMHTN
Chain of UniProt Q8NEZ2 (Q8NEZ2 whole entry, looked up): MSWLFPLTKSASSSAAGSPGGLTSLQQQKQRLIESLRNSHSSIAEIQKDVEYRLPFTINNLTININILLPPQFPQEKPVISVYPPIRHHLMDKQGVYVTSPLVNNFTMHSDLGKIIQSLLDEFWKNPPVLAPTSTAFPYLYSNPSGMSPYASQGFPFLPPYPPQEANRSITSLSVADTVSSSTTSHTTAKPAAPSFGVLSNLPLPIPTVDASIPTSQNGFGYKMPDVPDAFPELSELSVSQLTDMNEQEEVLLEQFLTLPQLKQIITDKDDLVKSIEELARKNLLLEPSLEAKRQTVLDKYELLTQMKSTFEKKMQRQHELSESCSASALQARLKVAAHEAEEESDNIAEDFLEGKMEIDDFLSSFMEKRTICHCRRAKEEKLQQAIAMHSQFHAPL
Chain of UniProt Q92973 (Q92973 whole entry, looked up): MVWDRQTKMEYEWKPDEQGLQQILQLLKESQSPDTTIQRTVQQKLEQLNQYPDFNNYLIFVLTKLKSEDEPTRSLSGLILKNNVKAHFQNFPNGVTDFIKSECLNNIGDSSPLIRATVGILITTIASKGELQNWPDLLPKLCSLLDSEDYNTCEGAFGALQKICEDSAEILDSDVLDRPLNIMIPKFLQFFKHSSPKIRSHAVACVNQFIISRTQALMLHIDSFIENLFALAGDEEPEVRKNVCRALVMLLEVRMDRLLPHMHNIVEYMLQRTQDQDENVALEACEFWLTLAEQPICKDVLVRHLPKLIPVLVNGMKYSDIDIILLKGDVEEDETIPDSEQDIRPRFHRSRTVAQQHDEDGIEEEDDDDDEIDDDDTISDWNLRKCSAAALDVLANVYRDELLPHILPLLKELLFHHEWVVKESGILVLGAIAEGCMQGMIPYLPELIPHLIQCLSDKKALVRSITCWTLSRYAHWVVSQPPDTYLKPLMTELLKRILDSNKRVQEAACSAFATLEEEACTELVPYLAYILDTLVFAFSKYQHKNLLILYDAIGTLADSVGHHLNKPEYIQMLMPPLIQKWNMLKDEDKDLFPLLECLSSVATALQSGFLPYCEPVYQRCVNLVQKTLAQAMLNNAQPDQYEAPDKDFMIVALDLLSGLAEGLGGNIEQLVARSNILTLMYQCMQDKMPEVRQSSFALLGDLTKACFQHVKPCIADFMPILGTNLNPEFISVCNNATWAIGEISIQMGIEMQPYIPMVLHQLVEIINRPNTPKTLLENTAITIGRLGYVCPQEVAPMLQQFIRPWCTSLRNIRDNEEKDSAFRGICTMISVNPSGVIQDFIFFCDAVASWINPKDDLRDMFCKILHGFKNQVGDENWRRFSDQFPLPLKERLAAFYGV
Chain of UniProt Q15642 (Q15642 whole entry, looked up): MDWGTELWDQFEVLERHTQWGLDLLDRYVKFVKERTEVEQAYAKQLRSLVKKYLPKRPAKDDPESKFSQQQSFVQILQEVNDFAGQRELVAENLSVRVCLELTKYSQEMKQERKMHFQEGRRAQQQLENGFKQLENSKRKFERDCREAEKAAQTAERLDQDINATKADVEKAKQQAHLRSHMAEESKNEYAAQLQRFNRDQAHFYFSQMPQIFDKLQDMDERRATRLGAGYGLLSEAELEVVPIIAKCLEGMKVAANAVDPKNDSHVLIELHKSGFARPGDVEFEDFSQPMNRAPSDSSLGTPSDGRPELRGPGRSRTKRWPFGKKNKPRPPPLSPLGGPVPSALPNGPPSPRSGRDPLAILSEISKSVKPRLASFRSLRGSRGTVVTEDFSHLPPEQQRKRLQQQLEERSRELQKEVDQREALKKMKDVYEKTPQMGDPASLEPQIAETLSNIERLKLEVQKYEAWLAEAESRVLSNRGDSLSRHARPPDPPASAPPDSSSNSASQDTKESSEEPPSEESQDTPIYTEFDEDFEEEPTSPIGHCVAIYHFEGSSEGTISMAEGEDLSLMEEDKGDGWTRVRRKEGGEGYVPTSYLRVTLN
Chain of UniProt P30291 (P30291 whole entry, looked up): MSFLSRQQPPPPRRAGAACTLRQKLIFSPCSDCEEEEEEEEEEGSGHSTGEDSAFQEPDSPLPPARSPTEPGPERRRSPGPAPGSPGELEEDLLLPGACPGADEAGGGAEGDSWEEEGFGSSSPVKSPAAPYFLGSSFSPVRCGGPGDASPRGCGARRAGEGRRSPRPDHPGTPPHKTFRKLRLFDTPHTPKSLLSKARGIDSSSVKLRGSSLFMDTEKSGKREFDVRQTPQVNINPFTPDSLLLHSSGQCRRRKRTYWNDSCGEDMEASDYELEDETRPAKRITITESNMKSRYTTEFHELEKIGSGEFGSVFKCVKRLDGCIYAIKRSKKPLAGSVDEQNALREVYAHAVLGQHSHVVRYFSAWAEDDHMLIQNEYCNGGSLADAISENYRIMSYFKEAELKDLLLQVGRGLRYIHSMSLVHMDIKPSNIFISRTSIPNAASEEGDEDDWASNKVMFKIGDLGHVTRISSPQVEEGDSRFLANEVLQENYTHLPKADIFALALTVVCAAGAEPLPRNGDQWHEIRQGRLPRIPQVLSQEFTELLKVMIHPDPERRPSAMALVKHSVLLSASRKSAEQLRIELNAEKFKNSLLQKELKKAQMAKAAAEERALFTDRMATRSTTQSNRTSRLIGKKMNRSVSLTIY
Chain of UniProt Q15629 (Q15629 whole entry, looked up): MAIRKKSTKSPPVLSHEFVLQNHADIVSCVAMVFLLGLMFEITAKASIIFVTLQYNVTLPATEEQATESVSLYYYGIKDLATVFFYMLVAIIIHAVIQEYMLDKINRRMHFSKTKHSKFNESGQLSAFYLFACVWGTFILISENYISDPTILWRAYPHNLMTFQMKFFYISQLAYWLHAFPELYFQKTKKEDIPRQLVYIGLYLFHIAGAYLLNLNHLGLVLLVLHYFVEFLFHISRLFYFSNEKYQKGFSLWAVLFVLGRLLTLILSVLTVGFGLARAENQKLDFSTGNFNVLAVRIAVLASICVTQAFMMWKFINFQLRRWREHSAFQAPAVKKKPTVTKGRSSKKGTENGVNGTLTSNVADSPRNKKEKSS
Chain of UniProt Q8N4H5 (Q8N4H5 whole entry, looked up): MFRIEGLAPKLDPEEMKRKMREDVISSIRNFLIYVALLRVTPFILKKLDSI
Chain of UniProt Q9NV66 (Q9NV66 whole entry, looked up): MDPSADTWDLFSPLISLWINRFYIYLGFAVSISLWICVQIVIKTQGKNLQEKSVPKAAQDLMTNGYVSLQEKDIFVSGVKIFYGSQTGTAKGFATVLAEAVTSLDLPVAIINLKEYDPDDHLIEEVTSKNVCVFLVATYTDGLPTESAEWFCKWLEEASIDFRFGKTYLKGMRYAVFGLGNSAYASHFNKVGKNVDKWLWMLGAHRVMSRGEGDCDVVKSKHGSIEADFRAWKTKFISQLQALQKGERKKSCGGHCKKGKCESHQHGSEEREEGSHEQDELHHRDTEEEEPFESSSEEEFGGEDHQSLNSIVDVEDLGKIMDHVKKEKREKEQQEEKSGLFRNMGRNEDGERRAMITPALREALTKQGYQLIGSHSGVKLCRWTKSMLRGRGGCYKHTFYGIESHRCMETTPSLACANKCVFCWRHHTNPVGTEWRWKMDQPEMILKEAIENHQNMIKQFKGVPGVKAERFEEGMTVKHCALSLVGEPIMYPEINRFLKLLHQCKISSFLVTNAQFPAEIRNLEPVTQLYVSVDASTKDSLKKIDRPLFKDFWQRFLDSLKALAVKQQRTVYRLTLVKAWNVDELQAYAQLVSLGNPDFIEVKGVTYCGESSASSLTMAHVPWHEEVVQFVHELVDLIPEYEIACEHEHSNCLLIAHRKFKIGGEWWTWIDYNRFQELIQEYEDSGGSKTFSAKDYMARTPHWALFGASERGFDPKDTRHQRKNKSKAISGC
Chain of UniProt O95857 (O95857 whole entry, looked up): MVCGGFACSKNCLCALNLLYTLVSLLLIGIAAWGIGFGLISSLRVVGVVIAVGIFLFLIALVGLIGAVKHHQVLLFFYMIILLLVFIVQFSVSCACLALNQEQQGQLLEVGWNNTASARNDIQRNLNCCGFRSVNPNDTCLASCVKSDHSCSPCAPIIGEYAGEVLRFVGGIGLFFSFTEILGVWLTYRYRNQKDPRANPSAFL

| Target | log2 fold change [1] | log2 fold change [2] | log2 fold change [3] | log2 fold change [4] | log2 fold change [5] | log2 fold change [6] | log2 fold change [7] | log2 fold change [8] | log2 fold change [9] | log2 fold change [10] |
| --- | --- | --- | --- | --- | --- | --- | --- | --- | --- | --- |
| TMEM208 (UniProt Q9BTX3) | -0.047 | -0.02 | -0.039 | 0.003 | -0.142 | -0.023 | -0.045 | -0.099 | 0.145 | -0.164 |
| TRIP10 isoform 2 (UniProt Q15642) | 0.021 | 0.151 | 0 | 0.051 | -0.258 | -0.196 | 0.071 | -0.081 | -0.147 | -0.246 |
| TMEM214 (UniProt Q6NUQ4) | -0.04 | 0.068 | 0.009 | 0.062 | -0.002 | -0.04 | 0.121 | 0.03 | 0.041 | -0.039 |
| TXNIP (UniProt Q9H3M7) | -0.074 | 0 | -0.307 | 0.06 | 0.179 | -0.085 | -0.026 | 0.243 | 0.01 | 0.07 |
| UBC (UniProt P0CG48) | -0.106 | 0.042 | -0.049 | 0.252 | 0.002 | 0.031 | 0.053 | 0.017 | -0.124 | 0.005 |
| TNPO1 (UniProt Q92973) | 0.034 | -0.062 | -0.141 | -0.064 | -0.013 | -0.123 | -0.04 | 0.009 | 0.029 | 0.006 |
| TPP1 (UniProt O14773) | -0.008 | -0.005 | -0.005 | 0.005 | 0.007 | 0.049 | -0.013 | -0.013 | 0.018 | 0.011 |
| WDR46 (UniProt O15213) | -0.095 | 0.003 | 0.387 | 0.101 | 0.101 | 0.39 | 0.289 | 0.084 | 0.128 | -0.015 |
| TOMM5 isoform 2 (UniProt Q8N4H5) | -0.033 | 0.064 | 0.012 | 0.027 | 0.059 | 0.01 | -0.033 | -0.031 | -0.036 | 0.049 |
| UTP4 (UniProt Q969X6) | 0.05 | 0.013 | 0.104 | -0.097 | 0.015 | 0.178 | 0.086 | 0.002 | -0.016 | 0.041 |
| TRIM23 (UniProt P36406) | 0.033 | 0.075 | -0.034 | 0.032 | -0.049 | -0.004 | 0.057 | 0.035 | 0.012 | -0.039 |
| USP25 isoform 3 (UniProt Q9UHP3) | 0.045 | -0.003 | -0.031 | 0.061 | 0.044 | -0.045 | 0.019 | -0.028 | 0.01 | -0.033 |
| TOP2A isoform 4 (UniProt P11388) | -0.168 | 0.006 | 0.261 | 0.103 | 0.102 | 0.438 | 0.434 | 0.273 | 0.288 | -0.086 |
| VPS37A (UniProt Q8NEZ2) | -0.043 | -0.087 | 0.015 | 0.002 | 0.07 | -0.164 | – | 0.065 | – | 0.138 |
| TRIM5 (UniProt Q9C035) | -0.429 | 0.103 | -0.048 | -0.102 | -0.093 | -0.108 | – | -0.017 | – | 0.019 |
| ULBP1 (UniProt Q9BZM6) | -0.027 | -0.175 | 0.005 | 0.016 | -0.096 | 0.064 | – | 0.07 | – | 0.048 |

| Target | log2 fold change [1] | log2 fold change [2] | log2 fold change [3] | log2 fold change [4] | log2 fold change [5] | log2 fold change [6] | log2 fold change [7] | log2 fold change [8] | log2 fold change [9] | log2 fold change [10] |
| --- | --- | --- | --- | --- | --- | --- | --- | --- | --- | --- |
| TYW1 (UniProt Q9NV66) | 0.089 | -0.059 | -0.064 | -0.033 | 0.031 | -0.055 | 0.052 | -0.061 | 0.028 | -0.059 |
| VPS8 (UniProt Q8N3P4) | -0.009 | -0.096 | -0.038 | 0.09 | 0.002 | -0.171 | 0.023 | -0.015 | 0.093 | -0.078 |
| VPS18 (UniProt Q9P253) | -0.034 | -0.156 | -0.118 | -0.052 | -0.003 | -0.068 | 0.099 | 0.029 | 0.031 | -0.076 |
| USP15 (UniProt Q9Y4E8) | -0.013 | -0.093 | -0.069 | 0.014 | 0.049 | -0.093 | 0.032 | 0.019 | 0.061 | -0.031 |
| TMEM219 (UniProt Q86XT9) | 0.261 | 0.03 | -0.12 | -0.059 | -0.016 | -0.185 | – | 0.176 | – | -0.093 |
| UGDH (UniProt O60701) | -0.036 | -0.284 (active) | -0.273 | 0.004 | -0.085 | -0.209 | -0.089 | 0.074 | 0.087 | -0.038 |
| TSPAN13 (UniProt O95857) | -0.055 | 0.044 | -0.305 | -0.11 | 0.054 | -0.104 | – | -0.029 | – | -0.291 |
| WDR18 (UniProt Q9BV38) | 0.057 | -0.001 | -0.027 | 0.008 | -0.032 | -0.051 | -0.009 | -0.038 | 0.001 | 0.003 |
| WDHD1 (UniProt O75717) | -0.027 | -0.067 | -0.135 | 0.079 | 0.075 | -0.201 | -0.06 | 0 | 0.119 | -0.022 |
| UHRF1BP1 (UniProt Q6BDS2) | 0.011 | 0.049 | -0.043 | 0.016 | -0.013 | -0.064 | -0.007 | 0.048 | -0.012 | 0.017 |
| VRK2 (UniProt Q86Y07) | -0.036 | 0.075 | 0.4 (active) | 0.014 | -0.102 | 0.106 | -0.039 | -0.017 | -0.001 | -0.092 |
| WEE1 (UniProt P30291) | 0.068 | 0.007 | 0.084 | 0.117 | 0.075 | -0.029 | – | -0.052 | – | 0.082 |
| TRAM1 (UniProt Q15629) | -0.007 | -0.025 | -0.02 | -0.052 | -0.208 | -0.029 | -0.132 | 0 | 0.179 | -0.052 |
| TOM1L1 (UniProt O75674) | -0.003 | 0.019 | -0.046 | -0.066 | -0.043 | -0.042 | -0.02 | -0.026 | -0.042 | -0.041 |
| VPS41 (UniProt P49754) | -0.02 | -0.077 | -0.046 | 0.034 | -0.055 | -0.041 | 0.023 | -0.001 | -0.011 | 0.103 |
